# Hit rate of the full screen: of about 410,000 compounds, about 18,000 (4.4%) were called active. About 7% were inconclusive and are not listed. No stated cut-off is given here; in the data, active means activity change below about -60%; inconclusive means no clear call, values can overlap the other calls; inactive means above about -39%. The sample as a whole holds a higher share of actives than the screen did.
# Assay: qHTS Assay for inhibitors of the human cytomegalovirus (HCMV)
# Conditions: HFF cells, HCMV-luciferase reporter, 72 h; at 57.5 µM; active compounds read low
# How it was run: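 Cell-based, HFFs, 1000 cells/well, 16 h 37C; cpds in DMSO + HCMV-luc, MOI 1 PFU/cell; 72 h 37C; OneGlo luminescence after 5 min RT; norm. to buffer vs Salinomycin 10uM.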
# On the % scale 0 is the no-effect control and ±100 the full control effect.
row,SMILES,"activity change, negative = inhibition"
1,COc1ccccc1CNS(=O)(=O)c1cc(Br)cc2c1N(C(C)=O)C(C)C2 (stereo not given),-27.7% (inactive)
2,COc1ccc(C)cc1N(CC(=O)N1CCC(C)CC1)S(=O)(=O)c1ccc(C)cc1,-13.7% (inactive)
3,CC1Cc2cc(S(=O)(=O)CCC(=O)NCc3ccc(Cl)cc3)ccc2N1C(=O)C1CC1 (stereo not given),4.59% (inactive)
4,COc1ccc2c(c1)c(=Cc1ccc(N(C)C)cc1)c1cc(-c3ccccc3)[n+](C)n12,-99.1% (active)
5,Cc1ccc(-n2c(SCC(=O)Nc3cccc(F)c3)nc3c(oc4ccccc43)c2=O)cc1C,-8.05% (inactive)
6,O=C(CCl)Nc1ccc(Sc2ccc(NC(=O)CCl)cc2)cc1,-97.1% (active)
7,CC(C)c1ccc(NC(=O)Cn2nnc(C(=O)NCCc3ccccc3)c2N)cc1,7.46% (inactive)
8,O=c1c(-c2ccc3c(c2)OCCO3)c(C(F)(F)F)oc2cc(O)cc(O)c12,-90.6% (active)
9,COc1ccc(CNC(=O)c2cc3c(-c4ccccc4F)nn(C)c3s2)c(OC)c1,-64.7% (active)
10,COc1ccc(OCC(=O)Nc2cccc(C(=O)OCc3cc(=O)n4nc(C)sc4n3)c2)cc1,47.5% (inactive)
11,CCn1nc(C(=O)Nc2ccc(N3CCOCC3)cc2)c2ccccc2c1=O,-3.67% (inactive)
12,C/C(=N\NC(=O)NC1CCCCC1)c1ccc(OC(F)F)cc1OC(F)F,-36.3% (inactive)
13,Cc1cccc(Cn2cccc(C(=O)Nc3ccc4c(c3)OCCO4)c2=O)c1,-12.1% (inactive)
14,Cc1cc([N+](=O)[O-])ccc1NC1CCCC1,-71.6% (active)
15,CNC[C@H]1OCc2cnnn2CCCC(=O)N([C@H](C)CO)C[C@@H]1C,-9.25% (inactive)
16,OC(c1ccccc1)c1nc(-c2cnc3ccccc3c2)cs1 (stereo not given),184% (inactive)
17,CC(=O)Nc1cccc(NC(=O)CSc2nccn2Cc2ccc3c(c2)OCO3)c1,-12.3% (inactive)
18,Cn1c(=O)c2c(SCC(=O)N3CCOCC3)nc(C3CC3)nc2n(C)c1=O,-3.56% (inactive)
19,COc1ccc(CNc2ncnc3ccccc23)cc1,-91.4% (active)
20,O=C(COc1ccc(Cl)cc1)N(Cc1ccco1)Cc1ccco1,-22.5% (inactive)

row,SMILES,"activity change, negative = inhibition"
1,CCOC(=O)c1ccc2c(c1)N(Cc1cccc(OC)c1)C(=O)c1ccccc1S2(=O)=O,41.8% (inactive)
2,O=C(CCc1cn(Cc2ccc(F)cc2)c2ccccc12)NC1CCCCC1,4.53% (inactive)
3,COc1ccc(-c2ccc(Nc3ccc(S(=O)(=O)N4CCCC4)cc3)nn2)cc1OC,-67% (active)
4,C[C@@H]1CN([C@H](C)CO)C(=O)CCCn2cc(nn2)CO[C@H]1CN(C)C(=O)Nc1ccc(N2CCCCC2)cc1,5.98% (inactive)
5,Nc1nonc1-n1nnc(C(=O)N/N=C/c2cc(Br)ccc2O)c1CSC1=NCCS1,-103% (active)
6,O=C(CSc1ncc(CO)n1Cc1ccc(F)cc1)NCc1ccco1,-7.64% (inactive)
7,Cc1scc(C(=O)NNC(=S)NCC(C)C)c1C,-1.28% (inactive)
8,Cc1ccc(O)c(-c2cc(C(=O)NCc3ccccc3)[nH]n2)c1,1.75% (inactive)
9,COc1ccc(-c2cc(=O)oc3cc(OC(C)C(=O)NCC4CCC(C(=O)O)CC4)ccc23)cc1 (stereo not given),5.3% (inactive)
10,Cc1ccc(-c2nnc(Nc3ccc(OCC(N)=O)cc3)c3ccccc23)cc1S(=O)(=O)NCC1CCCO1 (stereo not given),-19.2% (inactive)
11,CC(OC(=O)/C=C/c1ccccc1)C(=O)Nc1ccc(C(N)=O)cc1 (stereo not given),-26.6% (inactive)
12,Cc1c(C)n(Cc2ccc(Cl)cc2)c2ccc(C(=O)NCCc3ccc(S(N)(=O)=O)cc3)cc12,0% (inactive)
13,COc1ccc(Cn2c(=S)[nH]c3cc(C(=O)NCCCN4CCOCC4)ccc3c2=O)cc1,-65.2% (active)
14,COc1cccc2cc(-c3nc(Cl)c4c5c(sc4n3)CC(C)CC5)c(=O)oc12 (stereo not given),7.76% (inactive)
15,CCN1CCN(C(=O)C2CCN(S(=O)(=O)c3cc(Cl)ccc3Cl)CC2)CC1,10.9% (inactive)
16,COC(=O)CN1C(=O)CSc2ccc(S(=O)(=O)Nc3cc(C)ccc3C)cc21,-71.2% (active)
17,COC(=O)c1cc2n(n1)CCCNC2=O,14.4% (inactive)
18,Cc1ccc(-n2c(SCC(=O)N3CCC(C(=O)O)CC3)nc3ccccc3c2=O)cc1C,6.85% (inactive)
19,Cc1nn(CC(=O)Nc2ccc(C#N)cc2)c(C)c1[N+](=O)[O-],-33.6% (inactive)
20,O=C(OCc1ccccc1)c1ccc(O)cc1,17.9% (inactive)

row,SMILES,"activity change, negative = inhibition"
1,O=C(Cn1ncc2c3ccccc3n(Cc3ccccc3)c2c1=O)NC1CCCCCC1,12.7% (inactive)
2,O=C(Nc1ccccc1)N1CCC(C(=O)N2CCN(Cc3ccccc3)CC2)CC1,0% (inactive)
3,Cc1ccc(N2CC(C(=O)Nc3ccc(N(C)C)cc3)CC2=O)cc1Cl (stereo not given),1.89% (inactive)
4,O=C(NCc1ccco1)/C(=C\c1cccc([N+](=O)[O-])c1)NC(=O)c1ccco1,-72% (active)
5,O=[N+]([O-])c1cc([N+](=O)[O-])c2cccnc2c1O,-19.7% (inactive)
6,CCOC(=O)C1Sc2[nH]c(=O)sc2C(c2ccc(Cl)cc2)C1C(=O)OCC (stereo not given),-32.8% (inactive)
7,CCOC(=O)Cn1c(CN(Cc2ccccc2)Cc2ccccc2)nc2c1c(=O)[nH]c(=O)n2C,31.2% (inactive)
8,CCOc1ccccc1CNC(=O)c1ccc2c(c1)nc1n2CCC(C)C1 (stereo not given),33.3% (inactive)
9,CCC(=O)N1CCc2cc(Br)cc(S(=O)(=O)CCC(=O)NCCc3ccc(OC)c(OC)c3)c21,7.78% (inactive)
10,CC(=O)c1sc(N2C(=O)c3oc4ccccc4c(=O)c3C2c2ccc(C)cc2)nc1C (stereo not given),24.4% (inactive)
11,COc1ccc(N(CC(=O)N/N=C/c2cccs2)S(=O)(=O)c2ccc(OC)c(OC)c2)cc1,3.94% (inactive)
12,Cc1cc(C)n(CCNCc2c(C(=O)N3C[C@@H](C)O[C@@H](C)C3)nc3ccc(Cl)cn23)n1,18.2% (inactive)
13,Cc1cc(C)c(C(=O)CSc2nc(C)cc(=O)[nH]2)c(C)c1,19% (inactive)
14,CCOc1ccc(Br)cc1S(=O)(=O)Nc1cccc(S(=O)(=O)N(CC)CC)c1,14.1% (inactive)
15,CC(c1ccco1)N(C(=O)c1ccc(S(=O)(=O)N2CCCCC2)cc1)c1ccccn1 (stereo not given),-14.3% (inactive)
16,C/C(=N/NS(=O)(=O)c1ccccc1)c1ccc(NC(=O)C(F)(F)F)cc1,0.908% (inactive)
17,O=C(Cc1ccc(Cl)cc1)Nc1ccc2nn(-c3ccc(Cl)cc3)nc2c1,21.1% (inactive)
18,O=C(Nc1cccc(Cl)c1)C1CCCN(c2cnccn2)C1 (stereo not given),-9.65% (inactive)
19,Cc1cccc(N(Cc2ccccc2)C(=O)c2ccccc2F)c1,1.73% (inactive)
20,CCOc1ccc(S(=O)(=O)N2CCCCC2)cc1NC(=O)CN1CCCC1c1cccs1 (stereo not given),-90% (active)

# From PubChem BioAssay AID1259415 (National Center for Advancing Translational Sciences (NCATS), 2018)
